HCV inh: qHTS Assay for Inhibitors of Hepatitis C Virus (HCV); Huh7.5.1 HCVcc-Cre infection, luciferase reporter, 44 h; Potency, µM (doses to about 41.8 µM), hits mostly inhibitors; actives 3.4% (n = 340,000); active = well fitted inhibition curve with a large enough effect; inconclusive = small, poorly fitted or top-dose-only effect, or another doubt; inactive = no such curve, though single readings can be large or run the other way
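Cells seeded at 1,000/well and cultured 4 h, then compounds added followed by HCVcc-Cre virus (~0.5 moi). After 44 h further culture, luciferase substrate was added, plates held 15 min at room temperature, and luminescence read for 15 sec.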
MARV entry inh: qHTS for inhibitors of binding or entry into cells for Marburg Virus. Marburg virus pseudotyped entry inhibition, cell reporter. Potency, µM (series often up to 37.8 µM), most hits filed as inhibitors. actives 1.8% (n = 300,000). AID 540276, 2011; calls by dose curve; tested in HEK293 cells
FMDV inh: High Throughput Screening for Foot and Mouth Disease Virus Antivirals; FMDV antiviral cell-based qHTS; Potency, µM (highest dose often 57.9 µM), hits mostly inhibitors; actives 1.2% (n = 410,000); AID 1159524, 2015; calls by dose curve; tested in HEK293T cells; note: read-out not given here; nearly all actives have a fitted effect of over 45% in size
SARS PLpro yeast: qHTS of Yeast-based Assay for SARS-CoV PLP. Potency, µM (doses to about 32.9 µM), actives largely listed as activators. actives 0.19% (n = 330,000). S. cerevisiae expressing SARS-CoV PLpro, growth rescue. AID 485353, 2010; calls by dose curve; note: nearly all actives have a fitted effect of over 55% in size
HCMV antiviral: qHTS Assay for inhibitors of the human cytomegalovirus (HCMV); HFF cells, HCMV-luciferase reporter, 72 h; stronger effect = lower value; activity change, negative = inhibition, % at 57.5 µM; actives 4.5% (n = 410,000); AID 1259415, 2018; in the data active = activity change below about -60%; inconclusive = no clear call, values can overlap the other calls; inactive = above about -39%
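Cell-based, HFFs, 1000 cells/well, 16 h 37C; cpds in DMSO + HCMV-luc, MOI 1 PFU/cell; 72 h 37C; OneGlo luminescence after 5 min RT; norm. to buffer vs Salinomycin 10uM.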
LASV entry inh: qHTS for Inhibitors of binding or entry into cells for Lassa Virus; Lassa virus pseudotype entry inhibition, cell reporter; Potency, µM (doses to about 37.9 µM), most hits filed as inhibitors; actives 1.2% (n = 300,000); AID 540256, 2011; calls by dose curve; tested in HEK293 cells; note: nearly all actives have a fitted effect of over 50% in size
Large screens that a line does not name were inactive; ! = repeats disagree. Hits are enriched below; roughly 8% of the tested compounds scored in any of these assays.

O=C(Nc1ccccc1N1CCN(C(=O)c2ccc(Cl)cc2)CC1)c1ccc(Br)cc1	HCV inh inconclusive, MARV entry inh inconclusive
CCOC(=O)C1(CCOc2ccccc2)CCN(Cc2ccncc2)CC1	HCV inh inconclusive, MARV entry inh inconclusive, FMDV inh inconclusive
C1CCN(c2c3c(nc4nnnn24)CCCC3)CC1	HCMV antiviral -64
Cc1cccc(C)c1NC(=O)[C@@]1(CC(=O)O)CC(/C=C/c2ccccc2)=NO1	none
COc1cccc(N(C(=O)c2ccco2)c2nc(-c3sc(NC(=O)c4ccco4)nc3C)cs2)c1	HCV inh 4µM, HCMV antiviral inconclusive (no result: LASV entry inh)
CC(=O)c1ccc2c(c1)C1C(Cl)C(Sc3ccccc3[N+](=O)[O-])CC1C(C(=O)O)N2 (stereo not given)	HCV inh 35µM
Cc1ccc(S(=O)(=O)N2CCOCC2)cc1C(=O)N1c2ccccc2Sc2ccccc21	HCV inh 10µM, MARV entry inh inconclusive
O=C(Cc1cccc(NC(=O)C2CCCN(C(=O)C3CCC3)C2)c1)Nc1cccc(C(=O)N2CCOCC2)c1 (stereo not given)	none (no result: MARV entry inh, SARS PLpro yeast, LASV entry inh)
O=C(C1CCOC1)N1CCOc2ccc(CN3CCC(Oc4cccnc4)CC3)cc2C1 (stereo not given)	none (no result: HCV inh, MARV entry inh, SARS PLpro yeast, HCMV antiviral, LASV entry inh)
COc1ccc(C(=O)C(C)Oc2cccc(NC(=O)c3cccc([N+](=O)[O-])c3)c2)cc1 (stereo not given)	HCV inh 11µM, MARV entry inh inconclusive, LASV entry inh inconclusive
Cc1ccc(N(Cc2cccs2)C(=O)COc2ccccc2[N+](=O)[O-])cc1	MARV entry inh inconclusive, HCMV antiviral -68.3, LASV entry inh inconclusive (no result: HCV inh, SARS PLpro yeast)
c1ccc2sc(-c3cc4c(c(OC5CCOC5)c3)OCCN(Cc3cccn3-c3nccs3)C4)nc2c1 (stereo not given)	none (no result: HCV inh, MARV entry inh, SARS PLpro yeast, HCMV antiviral, LASV entry inh)
COc1cc(OC)cc(C(=O)Nc2nc(-c3nnn(-c4ccc(F)c(Cl)c4)c3C)ns2)c1	HCMV antiviral -94 (no result: HCV inh, MARV entry inh, SARS PLpro yeast)
CC(=O)c1ccc(N2CCN(S(=O)(=O)c3ccc4c(c3)CC(C)N4C(=O)C3CC3)CC2)cc1 (stereo not given)	HCV inh 3.5µM, FMDV inh inconclusive (no result: MARV entry inh, LASV entry inh)
Cc1c(CCOC(=O)c2cc([N+](=O)[O-])cc([N+](=O)[O-])c2)sc[n+]1CC(=O)c1ccccc1	HCV inh inconclusive (no result: MARV entry inh, LASV entry inh)
COc1ccc(C(=O)NCC(C)(C)N2CCOCC2)cc1S(=O)(=O)NCc1ccc(Cl)cc1	HCV inh inconclusive, HCMV antiviral -67 (no result: MARV entry inh, SARS PLpro yeast, LASV entry inh)
Cc1oc(-c2ccc(Cl)cc2)nc1CN1CCCC(C(=O)NCc2ccccn2)C1 (stereo not given)	HCV inh inconclusive, HCMV antiviral inconclusive
CC(C)OCCCNC(=O)CSc1c2c(nc3ccc(Cl)cc13)CCCC2	FMDV inh inconclusive (no result: HCV inh, SARS PLpro yeast)
COc1ccc(-n2nnc(-c3nsc(NC(=O)c4cccc(C)c4)n3)c2C)cc1OC	FMDV inh inconclusive, HCMV antiviral -100 (no result: HCV inh, MARV entry inh, SARS PLpro yeast)
Cc1ccc(S(=O)(=O)N(C)CCCC(=O)Nc2ccc(F)cc2)cc1	HCV inh inconclusive (no result: MARV entry inh, LASV entry inh)
CC(=O)Nc1cc(-c2cccc(F)c2)cn2c(-c3ccccc3)cnc12	none (no result: HCV inh, MARV entry inh, SARS PLpro yeast, LASV entry inh)
CC(C)(Oc1ccc(Cl)cc1)C(=O)N1CC2ON=C(c3c(F)cccc3Cl)C2C1 (stereo not given)	none (no result: HCV inh, MARV entry inh, FMDV inh, SARS PLpro yeast, LASV entry inh)
O=C(c1[nH]ncc1-c1cccc(Br)c1)C1CO1 (stereo not given)	HCV inh inconclusive, MARV entry inh inconclusive, FMDV inh 35µM, LASV entry inh inconclusive
CCCCCc1c(-c2ccc(OC)cc2)ncn1CCc1ccccc1OC	FMDV inh 22µM, HCMV antiviral -94 (no result: HCV inh, MARV entry inh, SARS PLpro yeast, LASV entry inh)
COc1cccc(CNC(=O)c2cc(S(=O)(=O)N3CCCCC3)ccc2C)c1	FMDV inh inconclusive (no result: HCV inh, MARV entry inh, SARS PLpro yeast, LASV entry inh)
CN1C(=O)[C@@H]2C[C@@]3([C@@]45C[C@H]6C(=O)N(C)[C@@H](Cc7ccccc7)C(=O)N6[C@@H]4Nc4ccccc45)c4ccccc4N[C@H]3N2C(=O)[C@@H]1Cc1ccccc1	HCV inh inconclusive, HCMV antiviral -68 (no result: MARV entry inh, LASV entry inh)
C=CCn1c(=O)c(C(=O)NCCc2ccccc2)c(O)c2ccccc21	HCV inh inconclusive, HCMV antiviral inconclusive (no result: FMDV inh)
CC(C)c1nc(SCC(=O)N2CCCC2)c2ccccc2n1	HCV inh inconclusive, HCMV antiviral -78
N#Cc1ccsc1NC(=O)c1cccc(-n2cnnn2)c1	HCV inh inconclusive (no result: LASV entry inh)
O=C(Nc1ccc(Cl)cn1)C1CCN(c2ncnc3c2nc2n3CCCCC2)CC1	HCV inh 10µM, MARV entry inh 3.55µM, FMDV inh inconclusive, HCMV antiviral -86.3
COc1ccc(OC)c(C(=O)c2coc3ccc(OC(C)=O)cc23)c1	MARV entry inh inconclusive, LASV entry inh 11µM
Cc1cccc(N(Cc2ccccc2)C(=O)c2ccc(F)c(S(=O)(=O)N3CCOCC3)c2)c1	HCV inh inconclusive, MARV entry inh 11µM
O=C(CNS(=O)(=O)c1ccccc1)N/N=C/c1ccccc1[N+](=O)[O-]	HCMV antiviral -65
COc1ccc(CNCCc2ccc(Cl)cc2)cc1OCc1ccccc1	HCV inh inconclusive, MARV entry inh inconclusive, LASV entry inh inconclusive (no result: HCMV antiviral)
Cc1ccc2nsnc2c1S(=O)(=O)N1CCN(Cc2ccc3c(c2)OCO3)CC1	HCV inh 22µM! (no result: FMDV inh)
COc1ccc2c3c(n(C)c2c1)[C@@H](CO)N(C)CC31CN(C(=O)CN2CCOCC2)C1	none (no result: HCV inh, MARV entry inh, FMDV inh, SARS PLpro yeast, LASV entry inh)
CC1C(=O)N2CCCc3cc(NC(=O)CC(C)(C)C)cc1c32 (stereo not given)	none (no result: MARV entry inh, LASV entry inh)
Cc1ccccc1-c1nnn(C/C(N)=N/O)n1	none (no result: MARV entry inh, LASV entry inh)
CS(=O)(=O)N(C(=O)NC(=O)NC12CC3CC(CC(C3)C1)C2)C1CCCCC1	HCMV antiviral -64
COc1ccc2oc(C(=O)NCc3cc(OC)c(OC)cc3OC)c(C)c2c1	HCV inh 16µM, MARV entry inh inconclusive, FMDV inh inconclusive
COc1ccc(NC(=O)Cn2c(=O)oc3cc(S(=O)(=O)NC(C)C)ccc32)cc1OC	none (no result: HCV inh, MARV entry inh, SARS PLpro yeast)
Cc1ccc(S(=O)(=O)NCC(=O)N/N=C/c2ccc(Cl)cc2Cl)cc1	none
CCc1c(C)c(C#N)c2nc3ccccc3n2c1NC	none
COc1ccc(NC(=O)c2ccco2)cc1NC(=O)c1cc(Cl)ccc1OC	none (no result: HCV inh, SARS PLpro yeast, HCMV antiviral)
